Data reported in PubChem BioAssay AID1159580 (chemical genetic matrix, 2015).
Several values for one entry are separate records, joined by “and”; a condition that tells them apart may be missing. Equal values may be shown once. The campaign covered roughly 5,500 compounds. About 2,000 (36%) were called active. Inconclusive results (about 18%) are left out. Rule as the data show it: active = normalized growth mostly below about 0.91 (no sharp cut-off); inconclusive = no clear call, values can overlap the other calls; inactive = mostly above about 0.92. The list shows a part of the results.

Test: chemical genetic growth profiling, strain panel (AID 1159580);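 also: tested at 20 µM; growth read once vehicle control cultures reached saturation at 30 °C; 1 = growth at the plate median or of vehicle wells; lower values mean less growth of the strain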
Conditions: S. cerevisiae deletion strains, growth OD

Measured: normalized growth

CN[C@@H]1C(O)[C@@H](O[C@@H]2[C@@H](O)[C@H](O[C@H]3OC(CN)=CC[C@H]3N)[C@@H](N)C[C@H]2N)OC[C@]1(C)O (some centres undefined)
active: locus YGR252W, strain gcn5, active compounds read low 0.651 | locus YJR043C, strain POL32, active compounds read low 1.2 [resistant]
inactive: locus YAL013W, strain DEP1, active compounds read low 1.02 | locus YAL021C, strain ccr4, active compounds read low 1.01 | locus YAL026C, strain drs2, active compounds read low 0.99 | locus YAL030W, strain snc1, active compounds read low 1.01 | locus YBL061C, strain skt5, active compounds read low 1.01 | locus YBR009C, strain hhf1, active compounds read low 0.968 | locus YBR021W, strain FUR4, active compounds read low 1.02 | locus YBR023C, strain chs3, active compounds read low 1.01 | locus YBR171W, strain sec66, active compounds read low 1.02 | locus YBR229C, strain ROT2, active compounds read low 1.02 | locus YBR231C, strain swc5, active compounds read low 1.02 | locus YBR279W, strain paf1, active compounds read low 1 | locus YCL011C, strain gbp2, active compounds read low 1 | locus YCL016C, strain dcc1, active compounds read low 0.997 | locus YCL029C, strain bik1, active compounds read low 0.997 | locus YCL061C, strain MRC1, active compounds read low 1.03 | locus YCL069W, strain vba3, active compounds read low 1.01 | locus YCR088W, strain abp1, active compounds read low 1.01 | locus YDL005C, strain med2, active compounds read low 1.01 | locus YDL035C, strain GPR1, active compounds read low 1.02 | locus YDL040C, strain nat1, active compounds read low 1.01 | locus YDL074C, strain BRE1, active compounds read low 1.08 | locus YDL101C, strain DUN1, active compounds read low 1.04 | locus YDL134C, strain PPH21, active compounds read low 1.02 | locus YDL185W, strain tfp1, active compounds read low 1 | locus YDL192W, strain arf1, active compounds read low 0.995 | locus YDR001C, strain nth1, active compounds read low 1.02 | locus YDR069C, strain doa4, active compounds read low 1.02 | locus YDR101C, strain arx1, active compounds read low 0.987 | locus YDR137W, strain rgp1, active compounds read low 0.998 | locus YDR150W, strain NUM1, active compounds read low 1.02 | locus YDR159W, strain sac3, active compounds read low 0.989 | locus YDR162C, strain NBP2, active compounds read low 1.03 | locus YDR195W, strain ref2 1.03 | locus YDR297W, strain sur2, active compounds read low 1.02 | locus YDR334W, strain swr1, active compounds read low 1.02 | locus YDR335W, strain msn5, active compounds read low 1.01 | locus YDR388W, active compounds read low 0.985 | locus YDR392W, strain spt3, active compounds read low 0.959 | locus YDR502C, strain sam2, active compounds read low 1.01 | locus YEL003W, strain gim4, active compounds read low 1.01 | locus YEL037C, strain rad23, active compounds read low 1.02 | locus YEL061C, strain CIN8 (second series), active compounds read low 1.02 | locus YEL061C, strain CIN8, active compounds read low 1.07 | locus YER015W, strain faa2, active compounds read low 1.02 | locus YER016W, strain bim1, active compounds read low 0.979 | locus YER110C, active compounds read low 0.96 | locus YER111C, strain swi4, active compounds read low 1.02 | locus YER155C, strain BEM2 (second series), active compounds read low 0.996 | locus YER155C, strain BEM2, active compounds read low 1 | locus YER167W, strain BCK2, active compounds read low 1.02 | locus YFR010W, strain ubp6, active compounds read low 1.03 | locus YGL078C, strain dbp3, active compounds read low 0.985 | locus YGL086W, strain mad1, active compounds read low 0.994 | locus YGL167C, strain pmr1, active compounds read low 1.02 | locus YGL173C, strain kem1, active compounds read low 1.02 | locus YGL227W, strain vid30, active compounds read low 1.02 | locus YGL240W, strain doc1, active compounds read low 1.03 | locus YGL248W, strain PDE1, active compounds read low 1.03 | locus YGL253W, strain hxk2, active compounds read low 1 | locus YGR078C, strain PAC10, active compounds read low 1.03 | locus YGR135W, strain pre9, active compounds read low 1.01 | locus YGR229C, strain SMI1, active compounds read low 1.05 | locus YHR013C, strain ard1, active compounds read low 1.01 | locus YHR027C, strain rpn1, active compounds read low 1 | locus YHR030C, strain SLT2, active compounds read low 1 and 0.98 | locus YHR079C, strain IRE1 (second series), active compounds read low 1 | locus YHR079C, strain IRE1, active compounds read low 0.95 | locus YHR129C, strain ARP1, active compounds read low 1.02 | locus YHR142W, strain chs7, active compounds read low 1.02 | locus YHR200W, strain rpn10, active compounds read low 1 | locus YIL066C, strain RNR3, active compounds read low 1.02 | locus YIL073C, strain SPO22, active compounds read low 1.03 | locus YIL125W, strain kgd1, active compounds read low 1.01 | locus YIR030C, strain dcg1, active compounds read low 0.995 | locus YJL092W, strain hpr5, active compounds read low 1.02 | locus YJL095W, strain BCK1 (second series), active compounds read low 1.01 | locus YJL095W, strain BCK1, active compounds read low 1.06 and 0.978 | locus YJL115W, strain asf1, active compounds read low 1.02 | locus YJL129C, strain trk1, active compounds read low 1.02 | locus YJL134W, strain LCB3, active compounds read low 1.02 | locus YJL154C, strain vps35, active compounds read low 1.01 | locus YJL164C, strain tpk1, active compounds read low 1.01 | locus YJL166W, strain qcr8, active compounds read low 1.03 | locus YJL168C, strain set2, active compounds read low 0.997 | locus YJL187C, strain SWE1 (second series), active compounds read low 1.03 | locus YJR066W, strain TOR1, active compounds read low 0.96
